# Test results as given in PMC4336329 (PLoS ONE, 2015).
# Out of some 310,000 compounds screened, about 14,000 (4.5%) showed an effect of 50% or more. The effect is printed as a negative number. This is one part of a sample in which strong results are shown more often than they occur.
# Molecular target: human ether-à-go-go-related gene (hERG) potassium channel (human, UniProt Q12809)
# Assay: primary screen, population patch clamp on CHO cells stably expressing hERG; higher = less effect of the substance
# 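Further: peak tail current of the secondary pulse compared with the same well before compound.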
# Sequence of human ether-à-go-go-related gene (hERG) potassium channel (Q12809 whole entry, looked up): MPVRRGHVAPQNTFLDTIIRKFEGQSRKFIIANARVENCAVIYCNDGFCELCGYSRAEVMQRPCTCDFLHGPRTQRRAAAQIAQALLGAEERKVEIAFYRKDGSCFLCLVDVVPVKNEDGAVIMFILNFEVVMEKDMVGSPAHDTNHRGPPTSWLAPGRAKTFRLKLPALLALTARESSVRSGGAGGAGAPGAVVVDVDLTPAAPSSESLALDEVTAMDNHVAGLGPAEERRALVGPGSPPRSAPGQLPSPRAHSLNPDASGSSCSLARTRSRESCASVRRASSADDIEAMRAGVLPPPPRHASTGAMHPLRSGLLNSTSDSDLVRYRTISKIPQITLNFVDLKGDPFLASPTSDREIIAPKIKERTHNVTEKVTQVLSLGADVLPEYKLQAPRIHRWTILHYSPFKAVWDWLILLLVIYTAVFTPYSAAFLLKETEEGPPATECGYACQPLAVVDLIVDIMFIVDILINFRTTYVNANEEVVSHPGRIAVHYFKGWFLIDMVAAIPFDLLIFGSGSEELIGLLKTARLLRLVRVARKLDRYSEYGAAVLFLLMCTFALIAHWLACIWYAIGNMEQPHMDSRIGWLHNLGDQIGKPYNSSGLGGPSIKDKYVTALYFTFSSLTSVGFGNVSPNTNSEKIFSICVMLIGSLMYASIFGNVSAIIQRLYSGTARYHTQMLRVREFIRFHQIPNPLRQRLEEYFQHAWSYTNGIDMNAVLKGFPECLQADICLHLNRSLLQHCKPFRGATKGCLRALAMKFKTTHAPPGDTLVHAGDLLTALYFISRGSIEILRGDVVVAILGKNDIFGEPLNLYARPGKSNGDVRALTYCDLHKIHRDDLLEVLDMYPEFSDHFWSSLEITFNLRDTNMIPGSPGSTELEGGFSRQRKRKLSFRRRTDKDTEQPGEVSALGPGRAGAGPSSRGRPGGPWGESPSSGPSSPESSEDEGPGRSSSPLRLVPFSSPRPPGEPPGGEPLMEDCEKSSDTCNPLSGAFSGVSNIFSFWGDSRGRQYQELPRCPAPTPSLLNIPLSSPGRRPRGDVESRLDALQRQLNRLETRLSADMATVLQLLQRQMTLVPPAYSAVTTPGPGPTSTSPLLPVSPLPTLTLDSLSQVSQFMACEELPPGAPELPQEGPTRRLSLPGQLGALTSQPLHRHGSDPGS
row,Compound,"hERG current change (%, negative = inhibition) at 10uM [%]"
1,Cc1nc(C)c(C(=O)N2CCCC(C(=O)c3ccc(Cl)cc3C)C2)s1 (centres unmarked),-23
2,Cc1coc2c(C)c3oc(=O)c(CCC(=O)NCCN4CCOCC4)c(C)c3cc12,-24.6
3,Cc1cccc(N(CC(=O)NCC2CCCO2)C(=O)CCC(=O)Nc2nccs2)c1 (centres unmarked),12.9
4,CN(CCC#N)C(=O)c1cc2c(s1)-c1ccccc1SC2,-8.88
5,O=C(NCCn1ccc2ccccc21)c1cccc([N+](=O)[O-])c1,-16.9
6,COc1cccc(N2CCN(CC(=O)NCc3cccs3)CC2)c1,-3.18
7,NC(=O)c1ccc(Oc2ccc(Cl)cc2)c([N+](=O)[O-])c1,12.6
8,O=C(COC(=O)CCC(=O)c1ccc(F)cc1)Nc1ccc2[nH]c(=O)[nH]c2c1,-3.65
9,c1ccc2[nH]c(CSc3ncnc4c3oc3ccccc34)nc2c1,-21.4
10,CCC1(C)Cc2nc3[nH]c(=S)n(-c4ccccc4C)c(=O)c3cc2CO1 (centres unmarked),4.44
11,CCn1c(CSCc2ccc(F)cc2)nnc1SCC(=O)N1CCN(c2ccccc2)CC1,-58.6
12,CCC(=O)N1CCc2cc(Br)cc(S(=O)(=O)CCC(=O)NCCc3ccccc3)c21,3.68
13,CCOC(=O)N1CCN(S(=O)(=O)c2ccc(OC)cc2)CC1,-4.57
14,O=C1OC(c2ccc(Cl)cc2)=N/C1=C\N1CC2CC(C1)c1cccc(=O)n1C2 (centres unmarked),-72
15,Cc1ccc(C(OCC(O)CN2CCCCC2)c2ccccc2)cc1 (centres unmarked),-86.6
16,CCOc1cc(-c2sc(Nc3ccccc3)n[n+]2-c2ccc(F)cc2)ccc1OC.[Cl-],23.6
17,O=C(Nc1ccccc1OC(F)F)c1ccc(Br)o1,-20.9
18,CCCCCCNS(=O)(=O)c1ccc(OC)c(OC)c1,-11
19,COc1ccc(C2=CSC3=NCCN23)cc1Cl,-2.92
20,CCC12CN3CCN(CC(C3)C1O)C2 (centres unmarked),-6.76
21,Cc1cccc(-c2ccc(NC(=O)C3CCN(CC4CC4)CC3)cc2)c1,-70.9
22,CC(=O)N(CCCCN1C(=O)c2ccccc2C1=O)c1ccc(C)cc1,-34.5
23,CN(CC(=O)Nc1ccccc1Cl)C(=O)COC(=O)CN1C(=O)NC2(CCCC2)C1=O,9.31
